# Measured values reported in PubChem BioAssay AID430 (Sanford-Burnham Center for Chemical Genomics, 2006).
# In all, about 63,000 compounds went through this assay and about 1,100 (1.7%) were called active. This is one part of a sample in which actives are shown more often than they occur. No stated cut-off is given here; in the data, active means cytotoxicity above about 50%; inactive means the rest. Entries with a potency or affinity are not part of this list.
# Test: cytotoxicity in HPDE-C7 cells, cell-based, fluorescence, HTS (AID 430);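 further: cells exposed to compound for 48 hours before viability readout; 0% = vehicle and 100% = reference cytotoxic drug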
# Details: HPDE-C7 pancreatic duct cells viability, at 10 µM, hits give high values
row,Compound,cytotoxicity
1,CCCSC1=C(C#N)C(c2ccccc2C)CC(=O)N1 (stereo not given),10.1% (inactive)
2,CC(NC(=O)Nc1nccs1)(C(F)(F)F)C(F)(F)F,-4.1% (inactive)
3,CCN(CC)C(=O)CSc1nnc(-c2cnccn2)n1-c1ccccc1,-10.7% (inactive)
4,Cc1cc(C)cc(N2CCCn3c2nc2c3c(=O)n(CCN3CCOCC3)c(=O)n2C)c1,-6.7% (inactive)
5,O=C(COc1cccc(NC(=O)c2ccco2)c1)c1ccc(F)cc1,-13.8% (inactive)
6,COc1ccccc1-c1cc(C(F)(F)F)nc(N2CCN(c3ccccc3)CC2)n1,29.8% (inactive)
7,Cc1nc(N)c(C#N)c(-c2ccccc2)c1C,13.3% (inactive)
8,CCOC(=O)c1ccccc1NC(=O)c1ccccc1SC,25.3% (inactive)
9,Cc1ccc2nc3sc(C(=O)N4CCOCC4)c(N)c3cc2c1,2.9% (inactive)
10,CCOc1ccc(-c2nc(-c3ccccc3C)no2)cc1,2.4% (inactive)
11,CC(=O)N1CCc2cc(S(=O)(=O)NC(CC(C)C)C(=O)Nc3cc(C)ccn3)ccc21 (stereo not given),-6.7% (inactive)
12,CN(CCOC(=O)c1ccc2c(c1)OCCO2)Cc1ccccc1,-14% (inactive)
13,CCOC(=O)C1CCN(C(=O)CSc2n[nH]c(=O)[nH]c2=O)CC1,9.8% (inactive)
14,COc1ccc(C(=O)N2CCN(c3cccc(Cl)c3)CC2)c(OC)c1,44.1% (inactive)
15,Nn1c(Cc2ccccc2F)nnc1SCC(=O)N1CC(=O)Nc2ccccc21,-3.4% (inactive)
16,O=C(NC1CCCCC1)c1ccc(Cn2cc(Br)cn2)o1,-6.8% (inactive)
17,CC1(C)Cc2c(c(N3CCOCC3)nc3sc(C(=O)N4CCCCC4)c(N)c23)CO1,-5.3% (inactive)
18,Cc1ccc(S(=O)(=O)C(C#N)c2nc3ccccc3nc2N2CCCC2)cc1C (stereo not given),53.9% (active)
19,Cc1c(NC(=O)OCCSc2nc(N(C)C)nc(N(C)C)n2)sc(=S)n1C,59.5% (active)
20,Cn1c(=O)c2cc(S(=O)(=O)N3CCN(c4cccc(C(F)(F)F)c4)CC3)ccc2n(C)c1=O,-2.2% (inactive)
21,CCOC(=O)N1CCN(C(=O)c2cn(-c3ccc(C)c(C)c3)c(=O)c3ccccc23)CC1,-9.4% (inactive)
22,O=C(NC1CCCCC1)NC1(C(=O)NCCCN2CCOCC2)CCCCC1,-1.8% (inactive)
23,Cc1ccc2c(c1)c1c(n2CC(O)Cn2nc(C)c(Br)c2C)C(=O)CCC1 (stereo not given),-7.3% (inactive)
24,COc1ccc(/C=N/n2cc(-c3ccc(OC)cc3)nc2N)cc1,-8.1% (inactive)

row,Compound,cytotoxicity
1,CCCn1c(NC(=O)c2ccc(Cl)c(S(=O)(=O)N3CCCC3)c2)nc2ccccc21,16.1% (inactive)
2,Oc1ccc(-c2[nH]ncc2-c2ccc(Cl)cc2)c(O)c1,33.3% (inactive)
3,COc1ccc(NC2c3ccccc3C(=O)N2Cc2ccco2)cc1OC (stereo not given),17.8% (inactive)
4,CC(C)Cn1c(=O)c(C(=O)Nc2ccncc2)c(O)c2ccccc21,53.2% (active)
5,Cc1cccc(Cn2cnc3c(nnn3Cc3ccc(F)cc3)c2=O)c1,1.3% (inactive)
6,CC(C)CCn1nc(C(=O)OC(C)C(=O)NC(N)=O)c2ccccc2c1=O (stereo not given),-13.9% (inactive)
7,O=C(O)CSc1cccc2cccnc12,-7.9% (inactive)
8,Cc1cc2c(c(=O)n1CCN(C)C)C(c1ccc(Cl)cc1)C(C#N)=C(N)O2 (stereo not given),-13.8% (inactive)
9,CCCCNc1ncnc2c1cnn2-c1ccc(Cl)cc1,72.3% (active)
10,O=C(Nc1ccc2nc(-c3ccco3)[nH]c2c1)c1cccs1,8% (inactive)
11,O=C1CC(c2cccc(Cl)c2)Cc2nc(N3CCN(c4ccccc4)CC3)ncc21 (stereo not given),51.4% (active)
12,CC(=O)Nc1c(O)n(C)c2ccccc12,-20.2% (inactive)
13,Cc1nc2oc3c(NCC4CCCO4)ncnc3c2c2c1COC(C)(C)C2 (stereo not given),-3.9% (inactive)
14,CCCCN1Cc2cc(C(=O)c3cc(F)ccc3O)cnc2NC1=O,6.2% (inactive)
15,COc1ccc(Oc2cn[nH]c2-c2ccc(O)cc2O)cc1,9.4% (inactive)
16,O=C(CN1CCCCC1)Nc1ccccc1NC(=O)CN1CCCCC1,-13.4% (inactive)
17,O=C(c1cccs1)N1CCC(c2ccccc2)C1 (stereo not given),5.4% (inactive)
18,CCN(CC)c1ccc2cc(C(=O)Nc3ccccn3)c(=O)oc2c1,9.8% (inactive)
19,COc1ccc(CCN2C(=O)c3[nH]nc(-c4ccccc4O)c3C2c2ccccc2)cc1OC (stereo not given),54.9% (active)
20,CCCc1[nH]n(-c2nc3ccccc3s2)c(=O)c1C=NCCN1CCOCC1,8.6% (inactive)
21,O=C(Nc1ccccc1)N(Cc1cccs1)C1CCCC1,-7.6% (inactive)
22,N#Cc1cn(Cc2cccc(Cl)c2)c2ccccc12,56.1% (active)
23,COc1ccc(CNC(=O)c2cc(-c3cccs3)on2)cc1,2.4% (inactive)
24,Cc1cccc(N2CCN(C(=O)c3ccc(N4CCCC4=O)cc3)CC2C)c1 (stereo not given),-1.7% (inactive)

row,Compound,cytotoxicity
1,O=C(c1cccc(COc2ccc(Cl)cc2Cl)c1)N1CCN(c2ccccn2)CC1,77.5% (active)
2,CCN(CC)c1ccc(C(=O)Nc2cccc(F)c2)cc1,34% (inactive)
3,O=C(CSCc1ccco1)c1cccs1,-7.2% (inactive)
4,CCCCN(CC)S(=O)(=O)c1ccc(C(=O)Nc2nnc(CSC)o2)cc1,23.6% (inactive)
5,CCCSc1nc2c(cnn2-c2ccccc2)c(=O)[nH]1,-0.6% (inactive)
6,Nc1c(C(=O)NCCN2CCOCC2)c2nc3ccccc3nc2n1CCc1ccccc1,7.5% (inactive)
7,Cn1c(N)c(C(=O)COC(=O)C2(c3ccccc3F)CCCC2)c(=O)n(C)c1=O,-7% (inactive)
8,N#Cc1nc(-c2ccc(OCc3ccccc3)cc2)oc1NCc1cccnc1,0.6% (inactive)
9,Cc1ccccc1S(=O)(=O)Cc1ccc(C(=O)N2CCN(c3cccc(C)c3C)CC2)o1,87.9% (active)
10,O=C(O)CCN1C(=O)C(=C2CCCCCC2)SC1=S,-8.4% (inactive)
11,Clc1ccccc1Cn1nnc2c(N3CCCC3)ncnc21,5% (inactive)
12,CC1CN(c2nc3ccccc3nc2C(C#N)C(=O)NC2CCCCC2)CC(C)O1 (stereo not given),-15.5% (inactive)
13,O=C(Oc1ccc2c(c1)OCO2)c1cccs1,-3.4% (inactive)
14,Cc1cccc2cc(C#N)c(SCC(=O)N3CCC(C)CC3)nc12,8.5% (inactive)
15,CCn1c(=O)n(CC(=O)Nc2cccc(OC)c2)c(=O)c2ccccc21,-12.1% (inactive)
16,COc1ccc(-n2c(Cc3cccn3C)nnc2SCC(=O)Nc2cc(Cl)ccc2OC)cc1,-0.9% (inactive)
17,CC1(C)Cc2c(c(N3CCOCC3)nc3snc(Br)c23)CO1,5.4% (inactive)
18,COc1ccc(NC(=O)CSc2nnc(-c3ccco3)n2C)cc1,-10.6% (inactive)
19,Cc1cc(SCNC(=O)c2ccccc2)ncn1,-13% (inactive)
20,COc1ccc(CNC(=O)C2CCCN2S(=O)(=O)c2ccc(C)cc2)cc1 (stereo not given),9.7% (inactive)
21,CC1(C)OC(=O)N(c2ccccn2)C1(C)O (stereo not given),2.3% (inactive)
22,COC(=O)c1ccccc1NC(=O)c1ccc(-c2ccccc2F)o1,88.4% (active)
23,O=C(Nc1ccc(Oc2ccc(NC(=O)c3ccco3)c(NC(=O)c3ccco3)c2)cc1)c1ccco1,25% (inactive)
24,CCOC(=O)c1c(C)noc1CP(=O)(c1ccccc1)c1ccccc1,4.8% (inactive)

row,Compound,cytotoxicity
1,CCCCN(CCCC)S(=O)(=O)c1ccc(C(=O)Nc2nnc(COC)o2)cc1,75.3% (active)
2,COc1cc(-c2nnc3sc(-c4ccncc4)nn23)cc(OC)c1OC,-12.2% (inactive)
3,COC(=O)c1ccccc1NC(=O)c1nc2nc(C)cc(C)n2n1,8.9% (inactive)
4,O=C(NCc1ccco1)c1ccc(S(=O)(=O)N2CCCc3ccccc32)cc1,-2.8% (inactive)
5,C=CCn1c(C)cc(C(=O)CSc2nnc(NCc3ccccc3)s2)c1C,52.9% (active)
6,CCCCNc1ncnc2c1cnn2-c1ccccc1,65% (active)
7,COc1ccc(OC)c(-c2cc(C(=O)NCCCn3ccnc3)no2)c1,32.2% (inactive)
8,N#CCCCSc1nnc(-c2ccc(Cl)cc2)n1-c1ccccc1,-20.2% (inactive)
9,N#CCCn1cc(C(CC(=O)c2ccc(Br)cc2)C(=O)O)c2ccccc21 (stereo not given),-21.4% (inactive)
10,c1ccc2c(c1)oc1c(N3CCN(Cc4ccc5c(c4)OCO5)CC3)ncnc12,8.4% (inactive)
11,CCn1c2ccccc2c2cc(C3C(C#N)=C(N)OC4=C3C(=O)CC(C)(C)C4)ccc21 (stereo not given),-26.8% (inactive)
12,CCNc1nc(NC(C)C)nc(N(C#N)CCOc2ccc(Cl)cc2Cl)n1,94.5% (active)
13,Cc1ccc(/C(O)=C2\C(=O)C(=O)N(CC(C)O)C2c2ccc(N(C)C)cc2)cc1 (stereo not given),0% (inactive)
14,CCc1c(O)nc(SCC(=O)Nc2ccccc2)n(-c2ccccc2)c1=O,23% (inactive)
15,CC(C)Cn1c(=O)c(C(=O)Nc2cnccn2)c(O)c2ccccc21,29.3% (inactive)
16,C1=C(CCNc2ncnc3nc[nH]c23)CCCC1,0% (inactive)
17,COCCNC(=O)CN(CC1CCCO1)C(=O)CCC(=O)Nc1ccccn1 (stereo not given),-5.6% (inactive)
18,COc1ccc(-n2nnnc2-c2cccc(OC)c2)cc1,68.4% (active)
19,COc1cccc(OCc2nnc(SCC(=O)OC3CCCCC3)n2C)c1,-7.5% (inactive)
20,C/C(CC(O)c1ccc2ccccc2n1)=N/O (stereo not given),0.7% (inactive)
21,CCC(c1nnnn1C1CCCC1)N(Cc1cccs1)Cc1cc2cc(C)ccc2[nH]c1=O (stereo not given),56.4% (active)
22,CCCCNC(=O)NCC(=O)Nc1ccc(F)c(F)c1,-4% (inactive)
23,COC(=O)CSc1nc2ccc(NC(C)=O)cc2s1,-5.9% (inactive)
